PubChem BioAssay (Tox21)
Results filed as inconclusive are left out. The source made the active and inactive calls. Calls follow the shape of the dose curve; as a rule, active = well fitted cell-killing curve with a large enough effect in the repeat runs; inconclusive = weak or mixed curves, or effect the other way; inactive = flat fitted curve, though single readings scatter. Where a SMILES comes first, the peptide text is derived from it.

assay: qHTS RealTime-Glo MT Cell Viability Assay in HepG2 cells - 40 hour (AID 1224870); settings: RealTime-Glo luminescence; series mostly up to 76.8 µM; also: nearly all actives have a fitted effect of over 50% in size
Outline: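 HepG2 cells (600/well) mixed with RealTime-Glo MT reagent, settled 5 h at 37 C/5% CO2 before compound addition. Nonlytic NanoLuc luminescence from viable-cell prosubstrate reduction read repeatedly during 40 h treatment at 37 C.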
% is scaled to controls: 0 for no effect and ±100 for the full control effect.

SMILES | outcome | activity change, negative = cytotoxic
CC(=O)CCC1=C(C)CCCC1(C)C | inactive | –
CNCCS(=O)(=O)O | inactive | –
CC(=O)C(C)O (configuration not stated) | inactive | –
CC1=NN(c2ccc(S(=O)(=O)O)cc2)C(=O)C1 | inactive | –
C=CCOC(=O)CCCCCC | inactive | –
CCO | inactive | –
Cc1ccc2c(c1)C(=O)c1ccccc1C2=O | inactive | –
CC(C)COC(=O)c1ccccc1 | inactive | –
NCC1(Cc2noc(=O)[nH]2)CCCCC1 | inactive | –
Cc1ccnc(N)c1 | inactive | –
CCn1cc(C(=O)O)c(=O)c2cnc(N3CCCC3)nc21 | – | 1.51% [at 6.97 µM] (inactive)
CCC[C@@H]1C[C@@H](C(=O)N[C@@H]([C@H]2O[C@H](SC)[C@H](O)[C@@H](O)[C@H]2O)[C@@H](C)O)N(C)C1 | inactive | –
C=CC(=O)OCC1CCCO1 (configuration not stated) | inactive | –
C=C(C)[C@@H]1CC=C(C)CC1 | inactive | –
Nc1nnnn1-c1ccccc1 | inactive | –
Cc1ccc(C(C)NC(=O)[C@@H](NC(=O)OC(C)C)C(C)C)cc1 (some centres not stated) | inactive | –
CSc1cnccn1 | inactive | –
CCOC(CN1CCN(CC(C)C(=O)c2ccccc2)CC1)c1ccccc1 (configuration not stated) | – | 0.0501% [at 15.8 µM] (inactive)
COS(=O)(=O)O | inactive | –

SMILES | outcome | activity change, negative = cytotoxic
CC(C)OC(=O)CCC(=O)OC(C)C | inactive | –
CC1CC(=O)CC(C)(C)C1 (configuration not stated) | inactive | –
O=C(O)CNC(=O)CNC(=O)CNC(=O)CSC(=O)c1ccccc1 | inactive | –
CCc1occc(=O)c1O | inactive | –
CC(C)NCC(O)c1ccc2ccccc2c1 (configuration not stated) | inactive | –
CC(=O)N[C@@H](CO)C(=O)N[C@@H](CC(=O)O)C(=O)N[C@@H](CCCCN)C(=O)N1CCC[C@H]1C(=O)O (Ac-SDKP-OH) | inactive | –
OC1(c2ccc(Cl)cc2)CCNCC1 | inactive | –
NCCOCCN | inactive | –
COc1cc(/C=C/C(N)=O)cc(OC)c1OC | inactive | –
CC(C)[C@H]1CC[C@H](C)C[C@@H]1O | inactive | –
O=C(O)[C@H](O)c1ccccc1 | inactive | –
CC(=O)Nc1ccc(OC(=O)c2ccccc2OC(C)=O)cc1 | inactive | –
[O]=[Mo](=[O])=[O] | – | -4.78% [at 15.8 µM] (inactive)
CC(=O)OC(C)=O | inactive | –
C=CCSSCCC | inactive | –
CC(=O)CC(=O)Nc1ccc(C)cc1C | inactive | –
COc1ccc(CCO)cc1 | inactive | –
O=[N+]([O-])c1c(Cl)cc(Cl)cc1Cl | inactive | –
